# Reference: the supplement of paper PMC10646978
# ± gives the standard deviation.
# Legend:
# Settings in all cases: modulator concentration 10 µM
# [1] = system: RAW-Dual (murine macrophage reporter line); assay: NF-kB reporter (SEAP) activity fold change vs agonist alone; higher = enhanced NF-kB activity
# Summary of the method: (§1)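 In 384-well plates holding 50 000 RAW-Dual murine macrophage reporter cells per well, compound at 10 μM final was pre-incubated for 1 hour at 37 °C, after which a PRR agonist was added overnight. Supernatant SEAP read with QUANTI-Blue at 620 nm absorbance reported NF-κB, and Lucia luciferase read with QUANTI-Luc luminescence reported IRF. Fold change values come from dividing each reporter signal by the mean of agonist-only control wells on the same plate, averaged over replicate plates with propagated errors.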
# [2] = system: RAW-Dual (murine macrophage reporter line); assay: IRF reporter (Lucia luciferase) activity fold change vs agonist alone; higher = enhanced IRF activity
# Summary of the method: as §1
# [3] = system: RAW-Dual (murine macrophage reporter line); assay: viability score (confluency relative to resting cells, overnight) (fraction); higher = more viable, active = viable (0.7 or more)
# Summary of the method: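 In 384-well plates, RAW-Dual macrophages received compound at a final 10 μM overnight. Two confluency masks were then made with IncuCyte software from IncuCyte images of all imaged wells. The viability score is defined as confluency relative to resting cells. Passing the cutoff required both masks to lie above 70% of resting cells.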
# [4] = agonist: CpG ODN 1826 0.5 ug/mL
SMILES,"NF-kB reporter [1, 4]",NF-kB reporter ([1]; agonist: LPS 0.1 ug/mL),NF-kB reporter ([1]; agonist: MPLA […]),IRF reporter ([2]; agonist: 3'3'-cGAMP 10 ug/mL),IRF reporter ([2]; agonist: LPS 0.1 ug/mL),IRF reporter ([2]; agonist: MPLA […]),viability score [3]
CC1=NN(c2ccc(C)c(C)c2)C(=O)/C1=N\Nc1cccc(-c2cccc(C(=O)O)c2)c1O.NCCO.NCCO,1.63 ± 0.31,1.28 ± 0.23,1.49 ± 0.14,0.601 ± 0.019,1.16 ± 0.098,1.2 ± 0.11,0.861 (active)
C[C@@H](O[C@H]1OCCN(Cc2nc(=O)[nH][nH]2)[C@H]1c1ccc(F)cc1)c1cc(C(F)(F)F)cc(C(F)(F)F)c1 [Prestw-1600],0.345 ± 0.022,0.516 ± 0.058,0.333 ± 0.023,1.64 ± 0.067,1.23 ± 0.078,0.969 ± 0.13,0.264 (inactive)
N=C(N)Nc1ccc(Cl)cc1,1.02 ± 0.1,1.05 ± 0.067,0.961 ± 0.042,0.984 ± 0.08,0.986 ± 0.058,0.885 ± 0.099,0.991 (active)
COCC(C)(CNS(=O)(=O)c1ccccc1Br)OC (configuration not stated),0.978 ± 0.091,1.13 ± 0.091,0.933 ± 0.1,0.982 ± 0.049,1.07 ± 0.11,1.06 ± 0.18,0.993 (active)
O=C1c2ccccc2C(=O)c2c1ccc(O)c2O,1.03 ± 0.098,1.06 ± 0.054,1.02 ± 0.027,0.948 ± 0.084,0.949 ± 0.039,0.978 ± 0.076,0.999 (active)
CN1CCC[C@@H]1CCO[C@](C)(c1ccccc1)c1ccc(Cl)cc1.O=C(O)/C=C/C(=O)O,1.17 ± 0.29,1.01 ± 0.13,1.06 ± 0.1,0.526 ± 0.021,1.28 ± 0.17,1.63 ± 0.16,0.321 (inactive)
Cc1ccccc1Oc1ccc(S(=O)(=O)N2CCCC2)cc1,0.68 ± 0.03,1.02 ± 0.14,0.922 ± 0.061,0.385 ± 0.018,1.03 ± 0.14,1.22 ± 0.26,0.953 (active)
CC1(C)[C@H](C(=O)O)N2C(=O)C[C@H]2S1(=O)=O,0.998 ± 0.11,1.05 ± 0.079,1.06 ± 0.033,0.944 ± 0.072,0.931 ± 0.038,0.859 ± 0.068,0.994 (active)
COc1cccc(-c2csc(C(C#N)=CNc3cc(Cl)ccc3OC)n2)c1,0.939 ± 0.096,1.06 ± 0.083,0.963 ± 0.093,0.964 ± 0.024,1.24 ± 0.21,1.01 ± 0.26,1.01 (active)
Cc1ccc(-c2cc(-c3ccccc3)nc(NN=Cc3ccc(O)cc3)n2)cc1,0.952 ± 0.12,1.3 ± 0.14,1.7 ± 0.17,0.228 ± 0.026,0.942 ± 0.12,0.949 ± 0.12,0.923 (active)
CCOC(=O)C1C(=O)C=C(C)C(C(=O)OCC)C1c1ccc(Br)cc1 (configuration not stated),1.05 ± 0.083,1.01 ± 0.093,1.06 ± 0.07,1.17 ± 0.047,1.3 ± 0.17,1.25 ± 0.19,1 (active)
CCOc1ccc2c(c1)C(C)=CC(C)(C)N2 [Prestw-765],0.892 ± 0.098,1.07 ± 0.055,1.11 ± 0.029,0.812 ± 0.065,0.967 ± 0.052,0.997 ± 0.082,1 (active)
Cc1ccc(S(=O)(=O)n2cnc3ccccc32)cc1,1.11 ± 0.091,1.04 ± 0.071,1.02 ± 0.041,0.861 ± 0.12,1.07 ± 0.09,0.993 ± 0.14,0.998 (active)
C=CCn1c(-c2ccc(OC)cc2)cnc1SCC(=O)N1CCc2ccccc21,0.967 ± 0.12,1.06 ± 0.09,1.09 ± 0.18,0.927 ± 0.1,1.03 ± 0.062,0.962 ± 0.11,1 (active)
CCC(=O)Nc1cccc(NC(=O)c2ccc(F)cc2)c1,0.852 ± 0.066,0.906 ± 0.12,0.977 ± 0.092,0.99 ± 0.05,1.32 ± 0.092,1.39 ± 0.17,0.997 (active)
CN(C/C=C/C#CC(C)(C)C)Cc1cccc2ccccc12,0.812 ± 0.066,0.987 ± 0.059,1.08 ± 0.095,1.12 ± 0.055,1.24 ± 0.078,1.27 ± 0.12,1.01 (active)
CC(=O)OCCN(CCOC(C)=O)c1c(C)[nH]c(=O)[nH]c1=O,0.864 ± 0.067,0.809 ± 0.079,0.994 ± 0.089,0.976 ± 0.05,1.52 ± 0.093,1.7 ± 0.17,1.02 (active)
CS(=O)(=O)O.N#CC1(c2ccc(NC(=O)c3cccnc3NCc3ccncc3)cc2)CCCC1,0.394 ± 0.03,0.69 ± 0.033,0.547 ± 0.052,0.396 ± 0.019,1 ± 0.074,0.99 ± 0.083,0.992 (active)
CC(Oc1cccc(Cl)c1)C(=O)NCc1ccncc1 (configuration not stated),0.955 ± 0.098,1.09 ± 0.071,1.07 ± 0.091,0.985 ± 0.057,1.24 ± 0.13,0.988 ± 0.11,1.02 (active)
Cc1cc(OCC(=O)Nc2ccc(Cl)c(C(F)(F)F)c2)ccc1Cl,0.934 ± 0.079,0.942 ± 0.056,1.24 ± 0.11,1.02 ± 0.051,1.7 ± 0.1,1.83 ± 0.19,0.971 (active)
Brc1ccc(-c2nc(-c3ccccc3)cc(N3CCOCC3)n2)cc1,1.05 ± 0.089,1.01 ± 0.066,1.01 ± 0.039,0.961 ± 0.097,1.11 ± 0.1,1.09 ± 0.16,1 (active)
O=C(NN=Cc1ccc([N+](=O)[O-])o1)c1ccc(O)cc1,2.16 ± 0.17,1.49 ± 0.097,1.62 ± 0.066,0.956 ± 0.063,1.77 ± 0.18,1.22 ± 0.22,0.938 (active)
Cl.Cl.O=C(O)COCCN1CCN(C(c2ccccc2)c2ccc(Cl)cc2)CC1 (configuration not stated),0.906 ± 0.15,0.996 ± 0.29,0.892 ± 0.05,0.942 ± 0.029,1.17 ± 0.39,1.14 ± 0.11,0.987 (active)
CNC(=O)c1cc(Oc2ccc(NC(=O)Nc3ccc(Cl)c(C(F)(F)F)c3)cc2)ccn1.Cc1ccc(S(=O)(=O)O)cc1,0.448 ± 0.038,0.8 ± 0.048,0.791 ± 0.072,0.246 ± 0.019,0.575 ± 0.047,0.513 ± 0.069,1.01 (active)
CC1ON(c2ccc(Cl)c(Cl)c2)C(=O)NC1=O (configuration not stated),1.02 ± 0.13,0.886 ± 0.065,1.06 ± 0.11,1.03 ± 0.032,1.27 ± 0.2,1.49 ± 0.24,0.998 (active)
COc1ccc(C2N3CC4(C)CN2CC(C)(C3)C4=O)cc1 (configuration not stated),1.03 ± 0.17,0.973 ± 0.093,0.947 ± 0.082,1.03 ± 0.027,1.32 ± 0.2,1.27 ± 0.15,1 (active)
